Data on 17 molecules can be found in PubChem BioAssay (NCI).

Molecules are shown by their SMILES. This is part of a sample that, as a whole, favours compounds with a hit. Of some 79,000 tested, about 15% had one in any assay. Calls of active or inactive are those of the source. No stated cut-off is given here; in the data, active means growth inhibition above about 70%; inactive means the rest.

The assay in a line: NCI Yeast Anticancer Drug Screen. Data for the sgs1 mgt1 strain (AID 161).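 Further: 0% = growth of cultures given vehicle only.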 As to conditions: S. cerevisiae sgs1 mgt1 strain, at 50.0 µM, active compounds read high. Put shortly: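 Mutant yeast exposed to compound; growth scored against vehicle-only wells.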
As to `Cc1ccc(C(=O)C(c2nc3n(c2O)/C(=N/C(=O)Nc2ccc(Cl)cc2)N=N3)c2nc3n(c2O)/C(=N/C(=O)Nc2ccc(Cl)cc2)N=N3)cc1`, the growth inhibition is -27.2% (inactive).

For `CCCCS(=O)(=O)CCC(N)C(=O)O` (configuration not stated), the growth inhibition was 2.6% (inactive).

As to `Clc1ccc(C2N3CCCCC3[C@@H]3c4[nH]c5ccccc5c4CCN23)cc1` (some centres not stated), the growth inhibition was -4.7% (inactive).

`O=C1NC(=O)C(c2ccc(Cl)c(Cl)c2)N1` (configuration not stated): the growth inhibition is -13.2% (inactive).

With `CCCC(C)C(=O)OCCOC` (configuration not stated), the growth inhibition was -2.95% (inactive).

With `Cc1ccc(N=Cc2cc(Cl)cc(Cl)c2OC(=O)c2ccccc2)cc1C`, the growth inhibition was 91% (active).

Turning to `CN(Cc1ccccc1)C(=O)NC1CCCCC1`, the growth inhibition was 4.8% (inactive).

With `c1ccc2c(-c3ccncc3)c3ccccc3cc2c1`, the growth inhibition is 9.45% (inactive).

With `C(=N/Nc1ccccc1)/c1ccco1`, the growth inhibition is -2.05% (inactive).

In the case of `CCCc1sc(NC(C)=O)nc1-c1ccccc1`, the growth inhibition was 15.2% (inactive).

On to `CC(=O)OC1CCC2(C)C(CCC3(C)C2CC=C2C4CC(C)(C)CCC4(C)CCC23C)C1(C)C` (configuration not stated), for which the growth inhibition is -8.8% (inactive).

As for `CCOC(=O)C(C)c1nc2cc(C(F)(F)F)ccc2[nH]c1=O` (configuration not stated), the growth inhibition was 8.1% (inactive).

With `NC(=O)C(=O)NNC(=O)Nc1ccc(Cl)cc1`, the growth inhibition is 7.8% (inactive).

As for `CCCCC1OCCOC1C1COCCO1` (configuration not stated), the growth inhibition is -10.8% (inactive).

`CC(=O)Oc1ccc(Nn2c3ccccc3c3ccccc32)c(C)c1`: the growth inhibition is 36.1% (inactive).

For the molecule `CCCCCCCCC(=O)Nc1nc2nc[nH]c2c(=O)[nH]1`, the growth inhibition was -15.3% (inactive).

As for `CCC(CC)C(=O)OCCCCC1CCCO1` (configuration not stated), the growth inhibition is 4.75% (inactive).
